# Measurements as given in PubChem BioAssay AID1159580 (chemical genetic matrix, 2015).
# Out of some 5,500 compounds screened, about 2,000 (36%) were called active. Not shown: some 18% with an inconclusive outcome. The list shows a part of the results. A number with no mark means an inactive call. No stated cut-off is given here; in the data, active means normalized growth mostly below about 0.91 (no sharp cut-off); inconclusive means no clear call, values can overlap the other calls; inactive means mostly above about 0.92.
# Experiment: chemical genetic growth profiling, strain panel (AID 1159580);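 further: tested at 20 µM; growth read once vehicle control cultures reached saturation at 30 °C; 1 = growth at the plate median or of vehicle wells; lower values mean less growth of the strain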
# Conditions: S. cerevisiae deletion strains, growth OD
compound,measurement,setting,value
CC(CC(O)C1OC1(C)C)[C@@H]1CCC2(C)C3=CCC4C(C)(C)C(=O)CCC4(C)C3CC[C@@]12C (stereo partly specified),normalized growth,"locus YAL021C, strain ccr4, hits give low values",0.986
same,normalized growth,"locus YAL026C, strain drs2, hits give low values",0.997
same,normalized growth,"locus YAL030W, strain snc1, hits give low values",1
same,normalized growth,"locus YBL061C, strain skt5, hits give low values",1.02
same,normalized growth,"locus YBR009C, strain hhf1, hits give low values",0.979
same,normalized growth,"locus YBR021W, strain FUR4, hits give low values",0.993
same,normalized growth,"locus YBR023C, strain chs3, hits give low values",1.01
same,normalized growth,"locus YBR171W, strain sec66, hits give low values",0.999
same,normalized growth,"locus YBR229C, strain ROT2, hits give low values",1.03
same,normalized growth,"locus YBR231C, strain swc5, hits give low values",1.04
same,normalized growth,"locus YBR279W, strain paf1, hits give low values",0.999
same,normalized growth,"locus YCL011C, strain gbp2, hits give low values",1.01
same,normalized growth,"locus YCL016C, strain dcc1, hits give low values",0.994
same,normalized growth,"locus YCL029C, strain bik1, hits give low values",1.03
same,normalized growth,"locus YCL061C, strain MRC1, hits give low values",0.994
same,normalized growth,"locus YCL069W, strain vba3, hits give low values",0.995
same,normalized growth,"locus YCR088W, strain abp1, hits give low values",1.01
same,normalized growth,"locus YDL005C, strain med2, hits give low values",1.01
same,normalized growth,"locus YDL035C, strain GPR1, hits give low values",0.952
same,normalized growth,"locus YDL040C, strain nat1, hits give low values",1
same,normalized growth,"locus YDL074C, strain BRE1, hits give low values",1.02
same,normalized growth,"locus YDL101C, strain DUN1, hits give low values",1.04
same,normalized growth,"locus YDL134C, strain PPH21, hits give low values",1.03
same,normalized growth,"locus YDL185W, strain tfp1, hits give low values",1.03
same,normalized growth,"locus YDL192W, strain arf1, hits give low values",1.03
same,normalized growth,"locus YDR001C, strain nth1, hits give low values",0.984
same,normalized growth,"locus YDR069C, strain doa4, hits give low values",1
same,normalized growth,"locus YDR101C, strain arx1, hits give low values",1.02
same,normalized growth,"locus YDR137W, strain rgp1, hits give low values",0.831 (active)
same,normalized growth,"locus YDR159W, strain sac3, hits give low values",1.01
same,normalized growth,"locus YDR162C, strain NBP2, hits give low values",1.04
same,normalized growth,"locus YDR195W, strain ref2",0.971
same,normalized growth,"locus YDR297W, strain sur2, hits give low values",1
same,normalized growth,"locus YDR318W, strain mcm21, hits give low values",1.04
same,normalized growth,"locus YDR334W, strain swr1, hits give low values",0.997
same,normalized growth,"locus YDR335W, strain msn5, hits give low values",0.993
same,normalized growth,"locus YDR388W, hits give low values",1.03
same,normalized growth,"locus YDR392W, strain spt3, hits give low values",1.02
same,normalized growth,"locus YDR502C, strain sam2, hits give low values",1.03
same,normalized growth,"locus YEL003W, strain gim4, hits give low values",1.01
same,normalized growth,"locus YEL037C, strain rad23, hits give low values",1
same,normalized growth,"locus YEL061C, strain CIN8 (second series), hits give low values",1
same,normalized growth,"locus YER015W, strain faa2, hits give low values",1
same,normalized growth,"locus YER016W, strain bim1, hits give low values",1
same,normalized growth,"locus YER110C, hits give low values",1.03
same,normalized growth,"locus YER111C, strain swi4, hits give low values",1.02
same,normalized growth,"locus YER155C, strain BEM2 (second series), hits give low values",1.04
same,normalized growth,"locus YER155C, strain BEM2, hits give low values",1.04
same,normalized growth,"locus YER167W, strain BCK2, hits give low values",1.05
same,normalized growth,"locus YFR010W, strain ubp6, hits give low values",0.997
same,normalized growth,"locus YGL078C, strain dbp3, hits give low values",1.01
same,normalized growth,"locus YGL086W, strain mad1, hits give low values",1.05
same,normalized growth,"locus YGL167C, strain pmr1, hits give low values",0.999
same,normalized growth,"locus YGL173C, strain kem1, hits give low values",1
same,normalized growth,"locus YGL227W, strain vid30, hits give low values",0.998
same,normalized growth,"locus YGL240W, strain doc1, hits give low values",1.02
same,normalized growth,"locus YGL248W, strain PDE1, hits give low values",1.03
same,normalized growth,"locus YGL253W, strain hxk2, hits give low values",0.994
same,normalized growth,"locus YGR135W, strain pre9, hits give low values",1.04
same,normalized growth,"locus YGR229C, strain SMI1, hits give low values",1.08
same,normalized growth,"locus YGR252W, strain gcn5, hits give low values",1.17
same,normalized growth,"locus YHR013C, strain ard1, hits give low values",1.03
same,normalized growth,"locus YHR027C, strain rpn1, hits give low values",1
same,normalized growth,"locus YHR030C, strain SLT2, hits give low values",1.03
same,normalized growth,"locus YHR079C, strain IRE1 (second series), hits give low values",1.03
same,normalized growth,"locus YHR094C, strain hxt1, hits give low values",1.04
same,normalized growth,"locus YHR129C, strain ARP1, hits give low values",1.04
same,normalized growth,"locus YHR142W, strain chs7, hits give low values",1
same,normalized growth,"locus YHR200W, strain rpn10, hits give low values",1.03
same,normalized growth,"locus YIL066C, strain RNR3, hits give low values",1.01
same,normalized growth,"locus YIL073C, strain SPO22, hits give low values",1.1
same,normalized growth,"locus YIL125W, strain kgd1, hits give low values",1.03
same,normalized growth,"locus YIR030C, strain dcg1, hits give low values",1.03
same,normalized growth,"locus YJL092W, strain hpr5, hits give low values",1
same,normalized growth,"locus YJL095W, strain BCK1 (second series), hits give low values",1
same,normalized growth,"locus YJL095W, strain BCK1, hits give low values",1.05
same,normalized growth,"locus YJL115W, strain asf1, hits give low values",0.992
same,normalized growth,"locus YJL129C, strain trk1, hits give low values",0.993
same,normalized growth,"locus YJL134W, strain LCB3, hits give low values",1.04
same,normalized growth,"locus YJL154C, strain vps35, hits give low values",1
same,normalized growth,"locus YJL164C, strain tpk1, hits give low values",0.966
